Results published in PubChem BioAssay AID1030 (National Center for Advancing Translational Sciences (NCATS), 2008).
Among all 220,000 compounds or so, about 16,000 (7.3%) were called active. A call without a number means that no potency is given here. Inconclusive results (about 25%) are left out. Calls follow the shape of the dose curve; as a rule, active = well fitted inhibition curve with a large enough effect (not every such curve was filed as active); inconclusive = small, poorly fitted or top-dose-only effect, or another doubt; inactive = no such curve, though single readings can be large or run the other way. The full list was thinned out, with actives kept by preference.

Each compound was assayed against Aldehyde dehydrogenase 1A1 (Homo sapiens) (UniProt P00352) (assay: qHTS Assay for Inhibitors of Aldehyde Dehydrogenase 1 (ALDH1A1)). Settings: Purified ALDH1A1, NADH fluorescence, propionaldehyde substrate; series mostly up to 75.3 µM.
Potency is read from the fitted curve at half-maximal effect.

Sequence of Aldehyde dehydrogenase 1A1 (Homo sapiens) (P00352 whole entry, looked up): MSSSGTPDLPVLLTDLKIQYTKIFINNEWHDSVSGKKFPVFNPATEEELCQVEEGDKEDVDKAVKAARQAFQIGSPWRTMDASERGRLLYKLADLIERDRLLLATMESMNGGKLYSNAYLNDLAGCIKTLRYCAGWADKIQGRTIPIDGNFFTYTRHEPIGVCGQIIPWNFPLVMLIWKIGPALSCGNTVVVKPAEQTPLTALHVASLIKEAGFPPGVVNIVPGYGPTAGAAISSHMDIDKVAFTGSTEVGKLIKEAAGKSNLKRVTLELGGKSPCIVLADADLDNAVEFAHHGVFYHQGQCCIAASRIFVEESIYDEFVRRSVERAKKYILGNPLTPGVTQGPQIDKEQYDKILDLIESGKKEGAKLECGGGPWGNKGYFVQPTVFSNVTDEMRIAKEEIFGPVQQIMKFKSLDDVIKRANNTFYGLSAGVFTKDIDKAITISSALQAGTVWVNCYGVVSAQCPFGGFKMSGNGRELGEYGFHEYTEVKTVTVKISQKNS

Compound | Potency
COc1ccc2nccc(C(=O)O)c2c1 | inactive
O=C(CNCc1ccc(Cl)cc1)Nc1cccc(C(=O)O)c1 | inactive
CC(=O)C1=C(C)NC(C)=C(C(C)=O)C1c1cn(-c2ccccc2)nc1-c1cccs1 | inactive
CC1(C)CC(=O)CC2(C1)NCC(c1ccccc1Cl)c1c2[nH]c2ccccc12 (centres undefined) | inactive
CCOc1ccc(NS(=O)(=O)c2ccc(OCC(=O)NCCCOC)cc2)cc1 | inactive
Oc1c(CN2CCN(c3ccc(F)cc3)CC2)cc(Cl)c2cccnc12 | inactive
COc1ccc(CCNC(=O)c2cc(-c3ccc4c(c3)OCO4)on2)cc1OC | inactive
CC1CC(C)CN(C(=O)CSc2nnc(CSc3ncccn3)n2C)C1 (centres undefined) | inactive
C=CCN(Cc1nc(-c2cc(OC)c3c(c2)OCO3)oc1C)C1CCS(=O)(=O)C1 (centres undefined) | inactive
COc1ccc([N+](=O)[O-])cc1NC(=O)CC1SC(=Nc2cccc(C)c2C)N(/N=C(\C)c2ccc(C)cc2)C1=O (centres undefined) | inactive
CCN(CC(=O)NCCc1ccccc1)S(=O)(=O)c1ccccc1 | 35.5 µM (active)
CCCCC(NC(=O)c1cccc(Br)c1)C(=O)O (centres undefined) | inactive
CS(=O)(=O)N1CCc2cc(C(=O)Nc3ccccc3)ccc21 | inactive
Cc1cccc(NC(=S)N2CCC(O)CC2)c1C | inactive
CCCCC(=O)Nc1nc(C)c(-c2csc(Nc3ccc(Cl)cc3)n2)s1 | 11.2 µM (active)
COCCNC(=O)/C(C#N)=C/c1cccc(OCc2ccccc2)c1 | inactive
CN(CC(=O)Nc1ccc(S(=O)(=O)N2CCCC2)cc1)Cc1ccc(Cl)c(Cl)c1 | 20 µM (active)
CC1(C)C2CCC1(C)C(OC(=O)c1ccc(O)cc1)C2 (centres undefined) | inactive
Cc1ccc(NC(=O)OCCNC(=O)c2ccncc2)cc1 | inactive
Cc1nn(Cc2ccc(Cl)cc2)c(Cl)c1/C=N/NC(=O)CNc1ccccc1F | inactive
CC(C)OCCCNc1nc2c(c(=O)n(Cc3ccccc3F)c(=O)n2C)n1C | inactive
COCCCNC(=S)N1CCCC(c2nc3cc(C)c(C)cc3[nH]2)C1 (centres undefined) | inactive
COCCN(C(=S)Nc1ccccc1OC)C1CCN(C(C)C)CC1 | inactive

Compound | Potency
COC(=O)c1nc(NC(=O)c2ccc(F)cc2)n[nH]1 | inactive
Cc1cccc(NC(=O)c2sc3nc4c(c(-c5ccco5)c3c2N)CCC4)c1 | 12.6 µM (active)
Cc1ccc(O)c(NC(=S)NC(=O)COc2ccc(Br)cc2)c1 | inactive
Nc1ccc(C(=O)OCC(=O)NC2CCS(=O)(=O)C2)cc1[N+](=O)[O-] (centres undefined) | inactive
O=C(C/C(=N\NC(=O)c1ccccc1Br)C(F)(F)F)c1cccs1 | inactive
Cc1ccc(NC(=O)CN2CCC(C(N)=O)CC2)cc1[N+](=O)[O-] | inactive
COc1ccc(C(=O)CSc2nc(C)cc(C)n2)cc1[N+](=O)[O-] | 2.24 µM (active)
O=C(CSc1ccc(-c2cccs2)nn1)Nc1ccccc1F | inactive
Cc1[nH]c2ccccc2c1-c1ccc(Cl)nn1 | inactive
Cc1cccc2c1N(CCOc1ccccc1)C(=O)C2=O | 0.224 µM (active)
CC(=O)Nc1ccc(C(=O)OCC(=O)Nc2ccc([N+](=O)[O-])cc2C(F)(F)F)cc1 | inactive
O=C(NCCc1ccc(F)cc1)c1n[nH]c2ccccc12 | inactive
Cc1cccc(N2CCN(c3ccc(C(N)=O)cc3[N+](=O)[O-])CC2)c1C | inactive
Clc1ccc(N/N=C/c2cccs2)nn1 | inactive
CC(=O)NC1C(OCc2ccccc2)OC(COC(C)=O)C(OC(C)=O)C1OC(C)=O (centres undefined) | inactive
COc1cc(/C=N\Nc2ccc([N+](=O)[O-])cn2)ccc1OCC(=O)O | inactive
O=C(c1csnn1)N1CCC[C@@]2(CCN(Cc3nccs3)C2)C1 | inactive
Cc1nc(C)c(-c2csc(NCCc3ccccc3)n2)s1 | inactive
Fc1ccccc1Cn1cnc(NC(=S)NCCc2ccccc2)n1 | inactive
CCCC(=O)Nc1cc(OCC)c(NC(=O)NC2CCCCC2)cc1OCC | inactive
Cc1cc([N+](=O)[O-])nn1Cc1ccc(F)cc1 | inactive
CCCCNC(=O)CSc1nc2n[nH]c(C)c2c(=N)n1-c1cccc(Cl)c1C | inactive
O=c1[nH]n(-c2ccc([N+](=O)[O-])cc2)c(=O)c2ccccc12 | inactive

Compound | Potency
O=C(NCc1csc(-c2cccs2)n1)C1CC1 | inactive
N/C(=N\OC(=O)c1ccc([N+](=O)[O-])cc1)c1ccccn1 | inactive
Cc1cccc(NC(=O)CSc2nc3[nH]ncc3c(=O)[nH]2)c1 | inactive
CN(C)c1nc(N)nc(Cn2nnc(-c3ccc(C(F)(F)F)cc3)n2)n1 | inactive
O=C(Cc1ccc2c(c1)CCCC2)Nc1ccccc1Cl | 12.6 µM (active)
Cc1ccc(S(=O)(=O)NCC(=O)N(CC(=O)NC2CCCCC2)Cc2ccco2)cc1 | 17.8 µM (active)
CCCCOCCCNC(=O)c1ccccc1OCC | inactive
COc1cccc(C2c3[nH]c4ccccc4c3CCN2Cc2cccc(C)n2)c1 (centres undefined) | inactive
O=Cc1c(Cl)cccc1Cl | 14.1 µM (active)
O=C(CCC(=O)Nc1ccccc1)N/N=C/c1ccccc1F | inactive
O=C(O)c1ccccc1-c1ccccc1C(=O)NCc1cccnc1 | inactive
CCc1ccc(OCC(=O)OCC(=O)c2c(N)n(C)c(=O)n(C)c2=O)cc1 | inactive
Cc1nn(Cc2ccccc2)c2c1C(c1ccccc1)C(C#N)=C(N)O2 (centres undefined) | 7.08 µM (active)
CCNC(=O)COC(=O)CCNC(=O)c1cccc(C)c1 | inactive
O=C1CCCC2=C1C(c1cccs1)CC(=O)N2c1ccc(F)cc1 (centres undefined) | inactive
CCNC(=O)NNC(=O)C1CC(c2cccs2)=NO1 (centres undefined) | inactive
Cn1nnnc1SCc1cc(=O)[nH]c2ccccc12 | inactive
Cc1cccc(N2CC(C)Cn3c2nc2c3c(=O)n(CC(=O)OCc3ccccc3)c(=O)n2C)c1 (centres undefined) | inactive
Cc1cccc(C(=O)N2CCCN(C(=O)c3cccc(C)c3)CC2)c1 | inactive
COC(=O)c1c(NC(=O)CN(c2ccc(C)c(C)c2)S(C)(=O)=O)sc2c1CCCC2 | inactive
CC(=C1C(=O)c2ccccc2C1=O)N1CCN(c2ccccn2)CC1 | 12.6 µM (active)
COc1cc(/C=N/NC(=O)c2ccccc2)ccc1OS(=O)(=O)c1ccccc1 | 14.1 µM (active)
Cc1cccc(Oc2c([N+](=O)[O-])c(=O)n(C)c3ccccc23)c1 | 3.16 µM (active)
